Screening data deposited in PubChem BioAssay by National Center for Advancing Translational Sciences (NCATS).
Sampled rows, rich in hits. Any-hit rate of the full collection: about 2.3%.
mIDH1 inhibitor = qHTS for Inhibitors of mutant isocitrate dehydrogenase 1 (IDH1): qHTS | Isocitrate dehydrogenase [NADP] cytoplasmic (Homo sapiens), O75874 | IDH1-R132H enzyme, NADPH consumption, diaphorase/resazurin fluorescence | Potency, µM (titrated, usually from 76.6 µM), actives largely listed as inhibitors | 0.093% of 390,000 active | AID 602179, 2012; further: nearly all actives have a fitted effect of over 65% in size
Target sequence (O75874 whole entry R132H, stated change not applied): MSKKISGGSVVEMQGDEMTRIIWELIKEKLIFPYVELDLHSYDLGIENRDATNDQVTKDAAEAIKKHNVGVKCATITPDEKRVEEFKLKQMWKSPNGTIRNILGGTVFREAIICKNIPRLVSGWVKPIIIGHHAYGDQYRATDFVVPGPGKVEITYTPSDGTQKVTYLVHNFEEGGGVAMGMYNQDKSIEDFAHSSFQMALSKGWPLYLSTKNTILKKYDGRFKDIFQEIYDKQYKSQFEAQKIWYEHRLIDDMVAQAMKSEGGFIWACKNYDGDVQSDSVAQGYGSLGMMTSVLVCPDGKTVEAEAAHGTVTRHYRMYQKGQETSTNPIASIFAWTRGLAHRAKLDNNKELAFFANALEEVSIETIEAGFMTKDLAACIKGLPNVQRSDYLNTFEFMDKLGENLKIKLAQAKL
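IDH1-R132H (0.5 ug/mL) preincubated 30 min with compound, then NADPH (0.016 mM) and alpha-KG (2 mM) added; 80 min at RT, pH 7.5. Remaining NADPH coupled via diaphorase/resazurin to fluorescence (540/590 nm); concentration-response curves normalized to no-enzyme control.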
A549 viability = Nrf2 qHTS screen for inhibitors: counterscreen for cytotoxicity; A549 ARE-Fluc cells, CellTiter-Fluor viability, 18-24 h; Potency, µM (doses to about 46 µM), actives largely listed as inhibitors; 0.16% of 390,000 active; AID 504648, 2011
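A549 ARE_Fluc cells in 5% FBS OPTI-MEM were exposed to compounds in concentration-response for 18-24 h at 37 deg C. Viability was read by CellTiter-Fluor fluorescence (Ex 405/Em 525) after 30 min, before the luciferase read.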
Nrf2 block = Nrf2 qHTS screen for inhibitors | A549 ARE-Fluc reporter, luciferase luminescence, 18-24 h | Potency, µM (top dose mostly 46 µM), most hits filed as inhibitors | 2.1% of 360,000 active; further: nearly all actives have a fitted effect of over 60% in size
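A549 ARE_Fluc cells (5000/well, 5% FBS OPTI-MEM) pre-incubated 2 h, then treated with compounds 18-24 h at 37C/5% CO2 in concentration-response. CellTiter-Fluor viability read first; BugLite luciferase luminescence after 15 min at room temperature gives Nrf2 activity.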
Giardia kill = Small Molecules that selectively kill Giardia lamblia: qHTS; Giardia lamblia trophozoite viability; activity change, % at 7.66 µM, hits read low; 0.15% of 340,000 active; AID 540267, 2011; in the data active means activity change below about -80%; inconclusive means between about -30% and that limit;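 further: parasites exposed to compound for two days anaerobically before the ATP read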
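Trophozoite viability was measured as ATP-dependent luminescence, read 15-30 min after reagent addition. Before that, parasites at 100 cells/well were exposed to compounds for 48 h, anaerobically, at 37 deg C.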
Apoferritin bind = qHTS Assay for Identification of Novel General Anesthetics; Potency, µM (top dose mostly 77.5 µM), actives largely listed as inhibitors; Ferritin light chain (Equus caballus), P02791; AID 485281, 2010; 0.074% of 350,000 active; apoferritin/1-aminoanthracene competitive binding, fluorescence; further: nearly all actives have a fitted effect of over 20% in size
Target sequence (P02791 2-175 limits assumed): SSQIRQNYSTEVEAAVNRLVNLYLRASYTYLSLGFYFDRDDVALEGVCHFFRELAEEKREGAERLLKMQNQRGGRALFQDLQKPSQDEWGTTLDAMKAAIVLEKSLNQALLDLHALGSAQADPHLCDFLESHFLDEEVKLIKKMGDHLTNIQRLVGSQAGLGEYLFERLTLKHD
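Read-out: endpoint 1-AMA fluorescence, excitation 380 nm and emission 535 nm, after compounds sit 10 min at room temperature with 10 uM horse-spleen apoferritin in 50% saturated 1-AMA/PBS. Values come from four-parameter Hill fits.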
Nrf2 ARE act = qHTS of Nrf2 Activators. 0.31% of 410,000 active. Potency, µM (top dose mostly 46.1 µM), hits mostly activators. AID 624171, 2012. AREc32 ARE-luciferase reporter (MCF7-derived line), luminescence, 24 h; further: nearly all actives have a fitted effect of over 65% in size
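For detection, Steady-Glo was added and plates sat 30 min at RT; before that, AREc32_Fluc cells grown overnight in OPTI-MEM/5% FBS had been treated with 23 nL compound for 24 hr at 37 deg C.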
A number is an active result; – = inactive; ? = inconclusive; · = no result shown; [ ] = another dose, or the depositor's remark. Unless noted, the call rests on the fitted dose curve; in most records, active means well fitted curve in the direction sought with a large enough effect; inconclusive means small, poorly fitted or top-dose-only effect, or another doubt; inactive means no such curve, though single readings can be large; an effect the other way counts as inactive or inconclusive.

SMILES | mIDH1 inhibitor | A549 viability | Nrf2 block | Giardia kill | Apoferritin bind | Nrf2 ARE act
Cc1ccnc(N(C(=O)c2cccs2)C(=O)c2cccs2)c1 | – | – | – | – | – | 10µM
CN1CCc2sc(NC(=O)Cc3ccccc3)c(C(=O)Nc3ccc(Cl)cc3)c2C1 | · | – | – | · | · | ·
CCC(=O)NC(c1ccc(C)s1)c1cc(Cl)c2cccnc2c1O (configuration not stated) | · | – | – | · | · | ·
COc1ccc([S+](=O)([O-])N2CCN([S+](=O)([O-])c3ccc4c(c3)OCCO4)CC2)c(OC)c1 | · | – | – | · | · | ·
COc1ccccc1NC(=O)Nc1nc(CC(=O)N2CCN(c3ccccc3)CC2)cs1 | – | – | 7.3µM | – | · | –
CCOc1cc(CNCCc2ccc(S(N)(=O)=O)cc2)ccc1OCc1ccc(Cl)cc1 | – | ? | · | – | ? | –
CC[n+]1c(/C=C/c2ccc(OC(C)=O)c(OC)c2)ccc2ccccc21 | – | 20.6µM | ? | – | – | –
Cc1cccc(Cn2c(=O)n3nc(-c4ccccc4)nc3c3ccccc32)c1 | – | – | 15µM | · | – | –
Cc1ccc(C)c(N2CCN(C(=O)C3CCCN(S(=O)(=O)c4c(C)noc4C)C3)CC2)c1 (configuration not stated) | – | – | 16µM | – | – | –
COc1cc(CNCCc2ccc(S(N)(=O)=O)cc2)ccc1OCc1ccc(Cl)cc1 | – | ? | 23µM | – | ? | –
CCOc1ccc2oc(=O)cc(CN3CCN(c4cc(C)ccc4C)CC3)c2c1 | – | – | – | · | – | –
CN(CC(=O)Nc1ccc(F)c(F)c1F)c1ncnc2sccc12 | – | – | – | – | – | –
Cn1c(=O)oc2cc(S(=O)(=O)N3CCC(C(=O)N4CCN(c5cccc(Cl)c5)CC4)CC3)ccc21 | – | – | ? | · | – | –
C(=C\c1nc(-c2ccncc2)no1)/c1ccccc1 | – | – | ? | – | – | ?
CC(=O)[C@@]1(O)Cc2c(O)c3c(c(O)c2[C@H](O[C@H]2C[C@H](N)[C@H](O)[C@H](C)O2)C1)C(=O)c1ccccc1C3=O | · | · | · | · | · | –
Cn1c(NC(=O)/C=C\c2ccccc2)cc(=O)n(C)c1=O | – | – | ? | – | – | 11µM
O=C(CN1CC(=O)Oc2ccccc21)OCC(=O)c1ccc(F)cc1 | – | ? | – | – | – | ?
COC(=O)C/C=C\[C@H](C)[C@H](CO)NS(=O)(=O)c1ccc(C)cc1 | · | · | · | · | –[15.3 µM] | ·
O=S(=O)(c1ccc2nc(-c3ccccc3)[nH]c2c1)N1CCN(c2cccc(Cl)c2)CC1 | – | – | ? | – | – | –
O=c1c2nc(Br)n([C@@H]3O[C@@H]4CO[P@@](O)(=S)O[C@H]4[C@H]3O)c2nc2[nH]c(-c3ccccc3)cn12 | · | · | · | · | – | ·
Cc1ccc(NC(=O)COC(=O)CSC(=S)N2CCOCC2)cc1C | – | – | – | – | 5.6µM | –
CCCSc1nnc(NC(=O)c2cc(=O)c3ccccc3o2)s1 | – | – | – | · | – | –
Cc1sc2nc(C3CC3)nc(SCC(=O)N3CC(=O)Nc4ccccc43)c2c1C | – | – | 7.3µM | – | – | –
CCOc1cc(OCC)cc(C(=O)N2CCC[C@H]2C(=O)N2CCC[C@H]2C(=O)N[C@H](C)c2ccccc2)c1 | · | · | · | · | · | –
CCCCN(CC)CCNC(=O)c1nn(C)c2c1CS(=O)(=O)c1ccccc1-2 | – | – | – | · | – | –
SMILES | mIDH1 inhibitor | A549 viability | Nrf2 block | Giardia kill | Apoferritin bind | Nrf2 ARE act
CCCCN(CCCC)S(=O)(=O)c1ccc(C(=O)Nc2nnc(CSC)o2)cc1 | – | – | 7.3µM | – | – | –
CCC(=O)NC(c1ccc(OC)cc1)c1cc(Cl)c2cccnc2c1O (configuration not stated) | – | – | 26µM | – | – | –
O=C(COC(=O)C(O)c1ccccc1)NC12CC3CC(CC(C3)C1)C2 (configuration not stated) | – | – | – | – | 11µM | –
COc1cccc(NC(=O)CN(C)C(=O)c2cccc(S(=O)(=O)N3CCN(c4ccc(F)cc4)CC3)c2)c1 | – | – | ? | – | · | –
O=C(Nc1cccc(Cl)c1)C(Cc1ccccc1)n1cccc1 (configuration not stated) | – | – | ? | · | – | –
Cc1cc(C)c(Cn2cnc(-c3ccc([N+](=O)[O-])cc3)c2)c(C)c1 | – | ? | 20.6µM | – | – | –
O=c1c(Sc2ccccc2)c(C(F)(F)F)[nH]n1-c1ccccc1 | – | ? | 21µM | – | – | –
CCOC(=O)c1c(NC(C)=O)sc2c1CCC(C=O)=C2Sc1ccccc1 | – | ? | 20.6µM | – | ? | ?
CC(=O)Nc1cccc(Oc2ncnc3scc(-c4ccc(C)cc4)c23)c1 | – | ? | 18.4µM | – | – | –
O=C(Nc1cccc(C(F)(F)F)c1)Nc1cc(Cl)ccc1C(=O)O | · | · | · | · | – | ·
CCOc1ccc(NS(=O)(=O)c2ccc(NC(=O)c3ccccn3)cc2)cc1 | – | – | 14.6µM | – | · | –
CCCc1ccc(-c2c(C)sc(N)c2C#N)cc1 | – | – | – | – | 35µM | –
O=C(CSc1ccc(F)cc1)N1CCC(c2nc3ccccc3s2)CC1 | – | – | 18µM | – | ? | –
O=C(Nc1c(C(=O)Nc2ccc(F)cc2)oc2ccccc12)c1ccccc1F | – | – | – | · | – | –
CC1(C)CC(=O)C/C(=N\NC(=O)Cc2ccccc2)C1 | – | – | ? | – | – | –
NC(=O)c1ccsc1NC(=O)c1ccc(S(=O)(=O)N2CCCc3ccccc32)cc1 | – | ? | 18µM | – | – | –
O=S(=O)(c1ccc2c(c1)nc(COc1ccc(Cl)cc1)n2CC1CCCO1)N1CCOCC1 (configuration not stated) | – | – | 10µM | – | – | –
COc1ccc(/C=N/NC(=O)c2ccco2)cc1Cn1nc(C)c([N+](=O)[O-])c1C | – | ? | 16µM | – | – | –
Cc1[nH]nc2c1C(c1ccc(-c3ccc(Cl)cc3)o1)C(C#N)=C(N)O2 (configuration not stated) | ? | – | – | – | – | 15.8µM
Cc1noc(C)c1-c1ccc2ncnc(NCc3ccc(-c4ccccc4)cc3)c2c1 | · | – | 12µM | · | ? | ·
COc1ccc(C2C3=C(N=CN(CCN4CCOCC4)C3N)Oc3ccccc32)cc1OC (configuration not stated) | · | – | – | · | · | ·
Cc1ccc(NC(=O)c2ccccc2NS(=O)(=O)c2ccc(Cl)s2)cc1 | – | ? | 16µM | – | – | –
CC1(C)CCC2(C(=O)O)CC[C@]3(C)C(=CCC4[C@]5(C)CCC(O)C(C)(C)C5C(O)C[C@]43C)C2C1 (some centres not stated) | · | · | · | · | – | ·
COc1nn(C(C)C(=O)N2N=C(C(F)F)CC2(O)C(F)F)cc1[N+](=O)[O-] (configuration not stated) | – | – | ? | -82 | – | –
